Measured values taken from PubChem BioAssay (NCI).
This is part of a sample that, as a whole, favours compounds with a hit. Of some 83,000 tested, about 20% had one in any assay.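 Percent growth is the endpoint: 0 to 100 indicates growth inhibition (40 means 60% inhibition), 0 means no net growth, and negative values indicate cell death.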 Values without a mark were called inactive. The source made the active and inactive calls.

Test system: A498 renal
Assay: NCI-60 one-dose screen, 48 h (100 = growth as untreated, 0 = no growth, -100 = all killed)
Conditions: 10 µM unless noted
Procedure: Growth inhibition of the A498 human tumor cell line is measured as a screen for anti-cancer activity. Cells are grown in 96 well plates and exposed to the test compound for 48 hours. Compounds are tested at a single concentration, which is 10^-5 M for most compounds. The reported endpoint is percent growth (GI% or GIPRCNT), where numbers from 0 - 100% represent growth inhibition, and numbers from -100% - 0 represent cell death. For example, a value of 40 represents 60% growth inhibition. A value of 0 means no net growth occurred over the course of the experiment. A value of -40 indicates 40% of cells at the beginning of the experiment died by the end of the experiment. A value of -100 means all cells are dead at the end of the experiment.
NCI-60 Human Tumor Cell Lines Screen was performed using the standard one-dose NCI protocol, which is described in more detail at https://dtp.cancer.gov/discovery_development/nci-60/default.htm.
Compounds with GIPRCNT values below 10 were considered active. Activity score was based on GIPRCNT using the following formula: […]
Score is 0 for GIPRCNT values of 100 or above, 50 for GIPRCNT values of 0, and 100 for GIPRCNT values of -100.

Compound	growth
Cc1ccccc1-n1nnc(C(=O)Nc2nc(-c3ccccc3)c(-c3ccccc3)s2)c1C	104% [50 µM]
Cc1cc(O)cc2c1[C@H]1CC[C@]3(C)[C@@H](O)CC[C@H]3[C@@H]1C=C2	118%
O=c1[nH]c(-c2ccccn2)nc2sc3c(c12)CCCCCC3	36.7%
CN1CCc2c(c3ccccc3c3ccccc23)C1	62.9%
O=C1c2[nH]cc(CN[C@@H]3CCCN3)c2C(=O)c2c1c(O)c1ccccc1c2O	38.1%
O=c1[nH]c(=O)n(Cc2ccc(F)cc2)cc1F	92.1% [50 µM]
Cc1cc(Cl)c2c(Cl)ccc(Cl)c2n1	104%
Nc1nc2c(s1)CCc1c-2c(Br)n(Cc2ccccc2)c1Br	91.5%
COc1cc(C2C3=C(COC3=O)N(CCO)c3cc4c(cc32)OCO4)cc(OC)c1O (stereo not given)	-2.62% (active)
O=C(c1ccc2ncc(-c3nc(NC4CC4)ncc3F)n2c1)N1CCOCC1	-30.3% (active)
Fc1ccccc1Nc1ccc2nnc(-c3ccncc3)n2n1	95.6%
Cc1ccc(N=c2nc3sc4c(C)ccc(C)c4n3c(N)c2C#N)cc1	110%
COc1ccc(-c2c3c(N)c4c(nc3nc3c2c(C)nn3-c2ccccc2)CCCC4)cc1	78.7%
c1ccc(-c2n(Cc3ccc4ccccc4n3)c3ccccc3[n+]2Cc2ccc3ccccc3n2)cc1	-16.4% (active)
FCOC(C(F)(F)F)C(F)(F)F	95.3%
C=CC(=O)N1CC2(CCC(n3nc(-c4ccc(Oc5ccccc5)cc4)c4c(N)ncnc43)CC2)C1	-93.2% (active)
CC(C)NCC(O)COc1ccc(CCOCC2CC2)cc1 (stereo not given)	90.7%
Brc1ccccc1Nc1ccc2nnc(-c3ccncc3)n2n1	101%
C=C(C)COC(=O)c1ccccc1C(=O)OCC1(C)CO1 (stereo not given)	108%
O=C1C(Br)=C(c2ccccc2)C(=O)C(Br)=C1c1ccccc1	67.3%

Compound	growth
Cc1nc2cc(Nc3nc(N4CCCCC4)nc(N4CCOCC4)n3)ccc2n1Cc1ccccc1	38.8%
CCOC(=O)c1c(-c2cc(OC)c(OC)c(OC)c2)csc1N	101%
CCN1C(=O)C2(Nc3ccccc3S2)c2cc(C)ccc21 (stereo not given)	138%
COc1c(Cl)ccc2c(-c3nc4cc(Cl)c(F)cc4s3)cc(=O)oc12	107%
Cc1ccc(S(=O)(=O)N(c2ccc(Cl)cc2)c2ccc(Br)cc2C(=O)O)cc1	111%
CC1SC(c2cccc(Oc3ccccc3)c2)N(CCc2cccs2)C1=O (stereo not given)	-56.6% (active)
Cc1nn(CC(=O)O)c2c1C(=O)CC(C)(C)C2	97.8%
Cc1cc(NS(=O)(=O)c2ccc(NC(=O)COc3ccc(-c4cc5ccccc5[nH]4)cc3)cc2)no1	42.9%
COc1cccc(-c2ccc3c(c2)C2CCN(Cc4ccccc4)C3C2)c1 (stereo not given)	65%
COCCOC1=C(Cl)C(=O)c2ccccc2C1=O	67.6%
NC(=O)c1cc(Cl)ccc1NC(=O)COc1ccccc1	83.5%
O=C(NCc1ccc(F)cc1)C1CN(c2ccc(Cl)cc2)N(c2ccc(Cl)cc2)C1=O (stereo not given)	39.8%
COc1nc2c(cc1S(=O)(=O)c1ccccc1)CCc1c-2cnn1-c1cccc(Cl)c1	54.6%
CC1=C(C/C=C(\C)CCC[C@H](C)CCC[C@H](C)CCCC(C)C)C(=O)c2ccccc2C1=O	101%
COc1cccc(OC(=O)c2ccccc2)c1OC(=O)c1ccccc1	88.9%
Oc1ccc(Cl)cc1CNc1nc2ccccc2[nH]1	59.6%
COc1ccc(-n2c(SCc3cc(OC)c(OC)c(OC)c3)nc3ccc(C)cc3c2=O)c(OC)c1	-16.4% (active)
O=C1c2cc(S(=O)(=O)O)ccc2C(=O)c2c1cccc2[N+](=O)[O-]	103%
O=C(COc1cccc(/C=C2\COc3ccccc3C2=O)c1)c1ccccc1	86.9%
c1ccc(-c2n(Cc3ccc4ccccc4c3)c3ccccc3[n+]2Cc2ccc3ccccc3c2)cc1	-40.6% (active)
